The text below walks through data of PubChem BioAssay (NCATS).

Results filed as inconclusive are left out. A call without a number means that no potency is given here. Activity calls are given as the source filed them. Calls come from the whole dose curve; as a rule, active = well fitted cell-killing curve with a large enough effect; inconclusive = small, poorly fitted or top-dose-only effect, or effect the other way; inactive = flat fitted curve, though single readings scatter.
Potency is the fitted concentration of half-maximal effect.

In this assay the test system is CAOV3. Description: Primary qHTS to identify gynecologic anti-cancer compounds using libraries of approved drugs and bioactive compounds (AID 1345084). Note: nearly all actives have a fitted effect of over 55% in size. Conditions: Gynecologic cancer cell panel viability, ATPlite luminescence, 48 h; series mostly up to 57.5 µM. The source says: National Center for Advancing Translational Sciences [NCATS] Assay Overview: Chemotherapeutic drug responses vary from cancer to cancer and from patient to patient. These variations could be caused by a number of factors including patient genomic background, tumor mutations, tumor heterogeneity, and aspects of drug treatment. Chemotherapeutic drug resistance is also a common issue and can lead to ineffective treatment and patient death. Here we have profiled the cell killing effects of thousands of compounds to characterize the responses in three gynecological cancers, identify cancer-selective compounds, and understand the diversity of responses to these compounds from pan-cancer suppressors to single cell line selective compounds. In this assay, we screened a 7,914 compound drug library that included approved drug and bioactive compounds in six ovarian, three cervical, and […] placental cancer cell lines using the ATPlite assay for cell viability. […] The cervical cancer cell lines included HeLa, Ca Ski, and C-33 A. The placental cancer cell lines included JEG-3. HEK 293T cells were used as the control cell line to determine the selectivity index. ATPlite is a luminescence based assay reliant on the conversion of a luciferase substrate to light in the presence of ATP. As a cytotoxic compound will suppress growth and decrease the number of cells, the concentration of ATP will decrease, and less light signal will be detected in the well.
Assay Protocol Summary: 1,000 cells in 4 uL of media were dispensed into white, solid bottom 1536-well plates using a Multidrop Combi (Thermo Scientific). The Assay plates were incubated for 16 hours at 37 C with 5% CO2 in assay plates, followed by the addition of 23 nL of DMSO or drug dissolved in DMSO. Each compound was assayed in five concentrations (0.092, 0.46, 2.3, 11.5, and 57.5 uM), using the automated Wako 1536 Pin Tool workstation and incubated at 37 C with 5% CO2 48 hours. 4 uL of ATPlite, the ATP monitoring reagent, was then added to the each well of the assay plates using the Multidrop Combi reagent dispenser followed by incubation for 15 minutes at room temperature. The resulting luminescence was measured using the ViewLux plate reader.
Turning to `C/C=C(/COC(=O)/C(C)=C/C)C(=O)OC/C=C/c1ccc(OC)cc1`, the Potency entry was “inactive”.

For `CC1(C)CC23[C@@H]4CC(=O)[C@@H]2COC(=O)[C@@H]3CC[C@H]41`, the Potency result was “inactive”.

For the compound `C=C1C(=O)O[C@@H]2CC(C)=C([C@@H](C)CCCO)[C@@H](OC(=O)C(C)C)[C@H]12`, the Potency result is “inactive”.

For `COc1cc(O)c(C(=O)CCc2ccc(O)cc2)c(O[C@@H]2O[C@H](CO)[C@@H](O)[C@H](O)[C@H]2O)c1`, the Potency entry was “inactive”.

Take `CC1CCC(n2c3cnccc3c3cnc(Nc4ccc5c(n4)CCN(C(=O)CO)C5)nc32)CC1` (stereo not given): the Potency result was “inactive”.

Take `C=C1CC[C@@H]2[C@](C)(CO)[C@H](O)CC[C@@]2(C)[C@@H]1C/C=C1/C(=O)OC[C@@H]1O`: the Potency entry was “inactive”.

Regarding `FC(F)(F)c1ccc(CNc2ccc(Cc3c[nH]c4ncccc34)cn2)cc1`, the Potency result is “inactive”.

As for `C=C(C)[C@@H]1CC[C@]2(C(=O)O)CC[C@]3(C)C(CCC4[C@@]5(C)C[C@@H](O)[C@H](O)C(C)(C)C5CC[C@]43C)C12` (stereo not given in full), the Potency entry was “inactive”.

For the compound `C=C1C(=O)O[C@@H]2C[C@@]3(C)CCC[C@H](C)C3=C[C@H]12`, the Potency entry was “inactive”.

`CCCCc1nc(C)c(CC(=S)N(C)C)c(=O)n1Cc1ccc(-c2ccccc2-c2nn[nH]n2)cc1`: the Potency result is “inactive”.

Consider `CCOC(=O)c1cccc(CNc2ccc(N(C)C(=O)Nc3ccccc3)cc2)c1`, for which the Potency entry is “inactive”.

For `CCNC(=O)[C@@H]1CCCN1C(=O)[C@H](CCCN=C(N)N)NC(=O)[C@H](CC(C)C)NC(=O)[C@@H](CC(C)C)NC(=O)[C@H](Cc1ccc(O)cc1)NC(=O)[C@H](CO)NC(=O)[C@H](Cc1c[nH]c2ccccc12)NC(=O)[C@H](Cc1cnc[nH]1)NC(=O)[C@@H]1CCC(=O)N1`, the Potency result was “inactive”.

For the compound `C=C(C)C(=O)OC1[C@@H]2C(=C)C(=O)O[C@@H]2C[C@@H](C)[C@@H]2C=CC(=O)[C@@]12C` (stereo not given in full), the Potency entry was “inactive”.

Consider `Cc1cc(CN)cc(C)c1NC(=O)c1ccc(-c2cc(Cl)ccc2Cl)o1`, for which the Potency entry is “inactive”.

Take `O=C(Nc1ccc(F)cc1)N1CCc2ccccc2C1c1ccc(C(F)(F)F)cc1` (stereo not given): the Potency result was “inactive”.

Take `COc1ccc(C(=O)N(CCC(C)C)Cc2nc(C)c(C)n2Cc2ccccc2C)c(OC)c1`: the Potency result was “inactive”.

`C[C@@H](O[C@H]1OCCN(Cc2n[nH]nc2CN(C)C)[C@H]1c1ccc(F)cc1)c1cc(C(F)(F)F)cc(C(F)(F)F)c1`: the Potency entry is “inactive”.

With `CS(=O)(=O)c1ccc(-c2cn3ccccc3n2)cc1`, the Potency was 10 µM (active).

`COc1ccc2c3ccnc4ccc(=O)n(c2c1)c43`: the Potency result was “inactive”.

With `C=CC(=O)Nc1cc(Nc2nccc(-c3cn(C)c4ccccc34)n2)c(OC)cc1N(C)CCN(C)C`, the Potency was 35.5 µM (active).

With `CO[C@@H]1[C@@H](O[C@H]2O[C@@H](C)[C@H](O[C@@H]3C[C@](C)(O)[C@H](O)[C@@H](C)O3)[C@@H](N(C)C)[C@@H]2O)[C@@H](CC=O)C[C@@H](C)[C@@H](O[C@H]2CC[C@H](N(C)C)[C@H](C)O2)/C=C/C=C/C[C@@H](C)OC(=O)C[C@H]1O`, the Potency result is “inactive”.

Regarding `COc1cc2ncnc(Nc3ccc(Oc4ccccc4)cc3)c2cc1OC`, the Potency was 31.6 µM (active).

For the compound `C[C@@H]1CCNC(=O)c2cc3ccc(C(=O)Nc4nc5ccccc5n4CCCN(C)C)cc3n21`, the Potency was 25.1 µM (active).

Turning to `CC1CCN(c2cc(NC(=O)c3ccccc3)ncn2)CC1`, the Potency entry was “inactive”.

Turning to `CCC(=O)c1cc(-c2ccc(Cl)cc2)n(-c2ccc(S(N)(=O)=O)cc2)c1C`, the Potency result was “inactive”.

As for `COc1cccc(CNC(=O)Nc2nc(-c3ccncc3)cs2)c1`, the Potency entry is “inactive”.

Turning to `CN(Cc1ccc(C(=O)O)cc1)c1ccc(OCc2c(-c3c(Cl)cccc3Cl)noc2C2CC2)nc1C(F)(F)F`, the Potency result is “inactive”.

Turning to `Cn1c(NC[C@@H](N)Cc2ccccc2)nc(-c2ccncc2)c(-c2ccc3ccccc3c2)c1=O`, the Potency result is “inactive”.

For the compound `COc1ccc(Cl)cc1[C@@]1(F)C(=O)Nc2cc(C(F)(F)F)ccc21`, the Potency result is “inactive”.

In the case of `CC1=CC(=O)[C@@]2(C(C)C)C[C@@H]12`, the Potency result was “inactive”.

Take `CCC[C@@H](NC(=O)N1C(=O)C(CC)(CC)[C@@H]1Oc1ccc(C(=O)N2CCN(C)CC2)cc1)c1ccc2c(c1)OCO2`: the Potency result is “inactive”.

For the compound `CC1OC2O[C@H]3[C@@H](OCC(O)[C@H]3O)OC(=O)C34CCC(C)(C)CC3C3=CCC5C6(C)CC(O)C(OC7OC(CO)C(O)C(O)C7O[C@@H]7OC[C@H](OC(=O)CC(C)(O)CC(=O)OC1C(OC1OCC(O)C(O)C1O)C2O)[C@@H](O)[C@H]7O)C(C)(CO)C6CCC5(C)C3(C)CC4` (stereo not given in full), the Potency result is “inactive”.

Turning to `CC/C(=C(\c1ccc(O)cc1)c1ccc(OCCNC)cc1)c1ccccc1`, the Potency result is “inactive”.

For the compound `COc1cc2ncnc(Oc3cccc(NC(=O)Nc4cc(C(C)(C)C(F)(F)F)on4)c3)c2cc1OC`, the Potency result was “inactive”.

Turning to `COc1cc(-c2cc(-c3cccc(O)c3)cnc2N)cc(OC)c1OC`, the Potency result was “inactive”.

Consider `CC[C@H](CO)Nc1nc(Nc2cccc(-c3ccccn3)c2)c2ncn(C(C)C)c2n1`, for which the Potency result is “inactive”.

For `CN1CCN(C(=O)c2ccc(Nc3nccc(-c4cccs4)n3)cc2Cl)CC1`, the Potency entry is “inactive”.

Consider `CCCCc1nc(Cl)c(CO)n1Cc1ccc(-c2ccccc2-c2nnn[nH]2)cc1`, for which the Potency entry is “inactive”.

For `Fc1ccccc1CNCc1ccc(-c2ccnc3[nH]ccc23)cc1`, the Potency entry is “inactive”.

As to `N#Cc1cccc(C#N)c1-c1nc2c3ccccc3c3cc(Cl)ccc3c2[nH]1`, the Potency entry was “inactive”.
